Reference: PubChem BioAssay AID1159580 (chemical genetic matrix, 2015)
Hit rate of the full screen: of about 5,500 compounds, about 2,000 (36%) were called active. Inconclusive results (about 18%) are left out. No stated cut-off is given here; in the data, active means normalized growth mostly below about 0.91 (no sharp cut-off); inconclusive means no clear call, values can overlap the other calls; inactive means mostly above about 0.92. Some of the results follow.

Assay: chemical genetic growth profiling, strain panel (AID 1159580);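 further: tested at 20 µM; growth read once vehicle control cultures reached saturation at 30 °C; 1 = growth at the plate median or of vehicle wells; lower values mean less growth of the strain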
Details: S. cerevisiae deletion strains, growth OD

Measured: normalized growth

CN(CCC(N)CC(=O)N[C@H]1C=CC(n2ccc(N)nc2=O)O[C@@H]1C(=O)O)C(=N)N (some centres not stated)
active: locus YAL021C, strain ccr4, hits give low values 0.406 | locus YBR009C, strain hhf1, hits give low values 0.895 | locus YBR279W, strain paf1, hits give low values 0.916 | locus YCL061C, strain MRC1, hits give low values 0.899 | locus YDL005C, strain med2, hits give low values 0.111 | locus YDR069C, strain doa4, hits give low values 0.494 | locus YDR159W, strain sac3, hits give low values 0.659 | locus YDR195W, strain ref2 0.603 | locus YDR335W, strain msn5, hits give low values 0.626 | locus YDR392W, strain spt3, hits give low values 0.262 | locus YER015W, strain faa2, hits give low values 0.917 | locus YER111C, strain swi4, hits give low values 0.793 | locus YER155C, strain BEM2 (second series), hits give low values 0.826 | locus YFR010W, strain ubp6, hits give low values 0.725 | locus YGL173C, strain kem1, hits give low values 0.124 | locus YGL240W, strain doc1, hits give low values 0.31 | locus YHR027C, strain rpn1, hits give low values 0.814 | locus YHR142W, strain chs7, hits give low values 0.846 | locus YJL092W, strain hpr5, hits give low values 0.913 | locus YJL095W, strain BCK1 (second series), hits give low values 0.891 | locus YJL115W, strain asf1, hits give low values 0.725 | locus YJL129C, strain trk1, hits give low values 0.637 | locus YJL154C, strain vps35, hits give low values 0.898 | locus YJL164C, strain tpk1, hits give low values 0.888 | locus YJL166W, strain qcr8, hits give low values 0.891 | locus YJL187C, strain SWE1, hits give low values 0.872 | locus YJR066W, strain TOR1, hits give low values 0.814 | locus YKL160W, strain elf1, hits give low values 0.887 | locus YLR027C, strain aat2, hits give low values 0.872 | locus YLR221C, strain rsa3, hits give low values 0.871 | locus YLR357W, strain rsc2, hits give low values 0.31 | locus YLR370C, strain arc18, hits give low values 0.478 | locus YLR384C, strain iki3, hits give low values 0.692 | locus YML120C, strain ndi1, hits give low values 0.888 | locus YMR058W, strain fet3, hits give low values 0.885 | locus YMR125W, strain sto1, hits give low values 0.686 | locus YMR231W, strain pep5, hits give low values 0.734 | locus YNL071W, strain lat1, hits give low values 0.89 | locus YNL209W, strain ssb2, hits give low values 0.796 | locus YNL248C, strain rpa49, hits give low values 0.73 | locus YOR001W, strain rrp6, hits give low values 0.793 | locus YOR080W, strain dia2, hits give low values 0.776 | locus YOR106W, strain vam3, hits give low values 0.699 | locus YPL051W, strain arl3, hits give low values 0.869 | locus YPL078C, strain atp4, hits give low values 0.826 | locus YPL106C, strain sse1, hits give low values 0.356 | locus YPL240C, strain hsp82, hits give low values 0.924
inactive: locus YAL026C, strain drs2, hits give low values 0.953 | locus YAL030W, strain snc1, hits give low values 0.93 | locus YBL061C, strain skt5, hits give low values 0.938 | locus YBR023C, strain chs3, hits give low values 0.944 | locus YBR171W, strain sec66, hits give low values 0.963 | locus YBR231C, strain swc5, hits give low values 0.976 | locus YCL011C, strain gbp2, hits give low values 0.935 | locus YCL016C, strain dcc1, hits give low values 0.947 | locus YCL069W, strain vba3, hits give low values 0.942 | locus YCR088W, strain abp1, hits give low values 0.962 | locus YDL040C, strain nat1, hits give low values 0.983 | locus YDR001C, strain nth1, hits give low values 0.965 | locus YDR137W, strain rgp1, hits give low values 0.852 | locus YDR297W, strain sur2, hits give low values 0.941 | locus YDR334W, strain swr1, hits give low values 0.917 | locus YEL003W, strain gim4, hits give low values 0.919 | locus YEL037C, strain rad23, hits give low values 0.963 | locus YEL061C, strain CIN8 (second series), hits give low values 0.952 | locus YER016W, strain bim1, hits give low values 0.976 | locus YGL167C, strain pmr1, hits give low values 0.998 | locus YGL227W, strain vid30, hits give low values 0.98 | locus YGL253W, strain hxk2, hits give low values 0.942 | locus YHR013C, strain ard1, hits give low values 0.929 | locus YHR030C, strain SLT2, hits give low values 0.9 | locus YHR079C, strain IRE1, hits give low values 0.924 | locus YJL095W, strain BCK1, hits give low values 0.934 | locus YKR026C, strain gcn3, hits give low values 0.965 | locus YKR091W, strain srl3, hits give low values 0.986 | locus YLL001W, strain dnm1, hits give low values 0.923 | locus YLL026W, hits give low values 0.934 | locus YLL041C, strain sdh2, hits give low values 0.946 | locus YLR113W, strain HOG1, hits give low values 0.958 | locus YLR258W, strain gsy2, hits give low values 0.922 | locus YLR262C, strain YPT6 (second series), hits give low values 0.904 | locus YLR320W, strain mms22, hits give low values 0.957 | locus YLR342W, strain FKS1, hits give low values 0.943 | locus YMR129W, hits give low values 0.949 | locus YMR205C, strain PFK2, hits give low values 1 | locus YNL183C, strain NPR1, hits give low values 0.881 | locus YNL322C, strain KRE1 (second series), hits give low values 0.942 | locus YNR049C, strain mso1, hits give low values 0.94 | locus YOR070C, strain gyp1, hits give low values 0.962 | locus YOR083W, strain WHI5, hits give low values 0.923 | locus YOR231W, strain MKK1, hits give low values 0.87 | locus YOR265W, strain rbl2, hits give low values 0.966 | locus YOR270C, strain vph1, hits give low values 0.781 | locus YOR290C, strain snf2, hits give low values 0.875 | locus YPL256C, strain CLN2, hits give low values 0.901

Nc1ccn([C@@H]2O[C@H](CO)[C@@H](O)C2O)c(=O)n1 (some centres not stated)
inactive: locus YAL013W, strain DEP1, hits give low values 0.982 | locus YAL040C, strain CLN3, hits give low values 1.03 | locus YDR363W, strain ESC2, hits give low values 0.981 | locus YER002W, strain NOP16, hits give low values 1 | locus YNL128W, strain TEP1, hits give low values 0.967 | locus YNL175C, strain NOP13, hits give low values 0.987 | locus YNL197C, strain WHI3, hits give low values 0.976 | locus YNL224C, strain SQS1, hits give low values 0.983 | locus YNL322C, strain KRE1, hits give low values 1 | locus YOR083W, strain WHI5 (second series), hits give low values 1.05 | locus YPL055C, strain LGE1, hits give low values 0.99 | locus YPL241C, strain CIN2, hits give low values 0.996
